# According to a collection of fitness landscapes (doi:10.1016/j.celrep.2020.107928):
# Over roughly 81,000 sequences, “one-hybrid fitness for binding NBS DNA” has its median near -0.1; the highest 2% begin near 0.36. What follows is part of a selection rich in the highest values, with near analogues and random picks from the rest.
# B1: Caulobacter ParB omega fusion; a variant is named by its letters at X, in order, B8GW30 (parent)
# chain: MESVVVGEPGMSEGRRGLGRGLSALLGEVDAAPAQAPGEQLGGSREAPIEILQRNPDQPRRTFREEDLEDLSNSIREKGVLQPILVRPSPDTAGEYQIVAGERAWRAAQRAGLKTVPIMVRELDDLAVLEIGIIENVQRADLNVLEEALSYKVLMEKFERTQENIAQTIGKSXSHVANXMRLLXLPDEVQSYLVSGELTAXHARAIAAAADPVALAKQIIEGGLSVRETEALARKAPNLSAGKSKGGRPPRVKDTDTQALESDLSSVLGLDVSIDHRGSTGTLTITYATLEQLDDLCNRLTRGI
# Variants of: B1
# Assay: one-hybrid fitness for binding NBS DNA (the Noc-binding site; scaled: cognate 1, non-cognate 0); higher = stronger binding
# Conditions: with NBS DNA site
# How it was run: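 Fitness here means the log change in variant-to-wild-type read ratio between plasmids sequenced before and after selection. That scale was set so cognate equals 1 and non-cognate equals 0. The selection was a bacterial one-hybrid screen of Caulobacter ParB libraries, four specificity codons randomised, in E. coli USO carrying a HIS3 reporter with the site 19 bp from the promoter, grown 48 hours at 37°C on M9-minus-histidine with 0.1 mM IPTG and 5 mM 3-AT.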
row,Variant,one-hybrid fitness for binding NBS DNA
1,LYSD,≤ 0.2
2,VKHG,≤ 0.2
3,FRVT,≤ 0.2
4,LRPY,≤ 0.2
5,RPRC,≤ 0.2
6,RCRC,0.391
7,RSRC,0.355
8,AGSH,≤ 0.2
9,ISGM,≤ 0.2
10,RNKR,0.535
11,RNNP,≤ 0.2
12,RNVR,≤ 0.2
13,RNVS,≤ 0.2
14,RNKS,0.489
15,RNNS,0.388
16,RNKN,≤ 0.2
17,RNDS,≤ 0.2
18,RNYR,≤ 0.2
19,RNIR,≤ 0.2
20,RNKH,0.237
21,RNRR,0.504
22,GHAT,≤ 0.2

row,Variant,one-hybrid fitness for binding NBS DNA
1,RHRC,0.295
2,IAAT,≤ 0.2
3,AKCT,≤ 0.2
4,RNNR,0.381
5,RNDR,≤ 0.2
6,RNND,≤ 0.2
7,TPFG,≤ 0.2
8,MWSR,≤ 0.2
9,HRYM,≤ 0.2
10,RRLC,0.301
11,RRHC,0.363
12,RPVC,≤ 0.2
13,RRVC,0.414
14,RRKC,0.375
15,RCVC,≤ 0.2
16,PACV,≤ 0.2
17,QHSI,≤ 0.2
18,QQRH,0.645
19,QQRP,0.312
20,QQFF,≤ 0.2
21,QQRF,0.387
22,QQQH,≤ 0.2

row,Variant,one-hybrid fitness for binding NBS DNA
1,QQYF,≤ 0.2
2,QQQS,0.428
3,QQQN,≤ 0.2
4,QQRS,0.714
5,QQRL,0.329
6,KQRS,0.224
7,QQRD,0.286
8,DWKY,≤ 0.2
9,RGQM,≤ 0.2
10,NLNF,≤ 0.2
11,VHRM,≤ 0.2
12,GFMT,≤ 0.2
13,YDNR,≤ 0.2
14,NHAS,≤ 0.2
15,GPQT,≤ 0.2
16,EHTR,≤ 0.2
17,QQSS,0.436
18,QQYN,≤ 0.2
19,QQHN,≤ 0.2
20,QQSN,≤ 0.2
21,QQHS,0.476
22,QQRN,0.466

row,Variant,one-hybrid fitness for binding NBS DNA
1,QQWF,≤ 0.2
2,QQWS,0.397
3,QQWG,≤ 0.2
4,QQHD,≤ 0.2
5,QQSH,0.208
6,QQDN,≤ 0.2
7,AVSG,≤ 0.2
8,DTKE,≤ 0.2
9,VVTF,≤ 0.2
10,TFLI,≤ 0.2
11,TFAN,≤ 0.2
12,CKWT,≤ 0.2
13,QQYS,0.406
14,QQNS,0.515
15,QQNM,0.206
16,QQLS,0.373
17,QQDS,0.282
18,QQGP,≤ 0.2
19,QQLP,≤ 0.2
20,QQLH,0.22
21,QQGS,0.443
22,QQGN,≤ 0.2
